Data on 24 compounds can be found in PubChem BioAssay AID1347383 (Zoeller Lab, School of Medicine, Boston University, 2020).

Active and inactive are the calls of the source.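 The calls were made as follows: active = cell survival after UV exposure 2 SD above solvent-only control wells at 10 µM, confirmed on one or two repeats; inactive = the rest.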

The nature of this test: cell survival after pyrene fatty acid photosensitization – ZR-82 cells, Analyticon library, screen 2, phospholipid biosynthesis inhibitor project, primary screen (AID 1347383).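 Also: survival reflects blocked phospholipid synthesis cutting uptake of the phototoxic fatty acid; compound and fatty acid exposure 3 h then viability read next day.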 Particulars: ZR-82 CHO cells, pyrene-fatty acid UV killing, CellTiter Blue; at 10 µM; peroxisome-deficient CHO-K1 variant; with DGAT-1, DGAT-2 and ACAT inhibitors. Background: Alamar Blue is a resazurin reagent that responds to reducing activity.
Take `CCOC(=O)C1C(=O)C(=O)Nc2ccccc21` (centres undefined): the result was inactive.
Under `CO[C@@H]1[C@H](OC(=O)/C=C/C(O)C(C)O)CC[C@]2(CO2)[C@H]1[C@@]1(C)O[C@@H]1CC=C(C)C` (some centres undefined) stands “inactive”; under `CCC/C=C\CC(N)CC(=O)O` (centres undefined), “inactive”.
For `O=C(O)CCC(=O)Cc1ccccc1`, the outcome was inactive.
With `COc1ccc(C(O)CNC(=O)/C=C/c2ccccc2)cc1` (centres undefined), the outcome was inactive.
Turning to `CC(O)C(O)/C=C/c1cccc(=O)o1` (centres undefined), the outcome was inactive.
Under `C[C@]1(C=O)[C@H]2CC[C@]3(C)O[C@@]14C(=O)c1cc(O)ccc1C(=O)C4=C[C@@H]23` stands “inactive”; under `CC(C)=CCc1c2c(c(O)c3c(=O)c(-c4ccc(O)c(O)c4)coc13)C=CC(C)(C)O2`, “inactive”.
For `O=C(OCc1ccccc1)c1ccccc1`, the result was inactive.
As for `Cc1cc2c(CO)cc(O)cc2o1`, the result was inactive.
`O=c1ccc2nccc3c4ccccc4n1c23`: the result was inactive.
Next, `C=C1[C@H]2CC[C@H](C(=O)O)[C@@]23CC[C@H](C3)C1(C)C`: “inactive”; `CC(=O)OC/C(=C\COc1cc(=O)oc2cccc(C)c12)CCC=C(C)C`: “inactive”.
Next, `CC12CCC3C1C(c1c(cc(O)c(C(=O)c4ccccc4)c1O)O2)C3(C)C` (centres undefined): “inactive”.
Next, `C=CC(=C)CCC1(C)C(C)CC(O)C23C(=CC(OC(C)=O)CC12)C(OC)OC3OC(C)=O` (centres undefined): “inactive”; `O=C(O)CCc1c(O)ccoc1=O`: “inactive”; `O=C1c2ccccc2C(=O)c2c(O)ccc(O)c21`: “inactive”.
For the compound `CC(CO)C1CCC2(C)CC3C(CO)CC(O)C3C(C)(O)CC=C12` (centres undefined), the outcome was inactive.
Under `O=C1CC(c2ccc(O)cc2O)Oc2cc(O)cc(O)c21` (centres undefined) stands “inactive”.
Next, `CS/C=C/C(=O)O[C@@H]1CCC2=CC(=O)C(=C(C)C)C[C@]2(C)[C@H]1C`: “inactive”; `CCC(O)/C=C1\OC(=O)C2=C1CCC=C2` (centres undefined): “inactive”; `O=C(O)C1(O)C[C@@H](O)C(O)[C@H](O)C1` (some centres undefined): “inactive”.
Next, `C=CCc1cc(OC)c(OC(C)C(O)c2ccc(O)c(OC)c2)c(OC)c1` (centres undefined): “inactive”; `C=CC(C)(C)c1cc(/C=C/C(=O)c2ccc(OC)cc2)c(O)cc1O`: “inactive”.
